Measurements from the supplement of paper PMC6555819.

What was measured:
Assay in all cases: PBM binding z-score (relative to random genomic background probes); higher = stronger binding; sequences stand for … in GC…GCGATTGACAGCGTAGAATGAAGG
[1] = tested on: FXR:RXRa (NR concentration 270 nM, RXRa partner concentration 90 nM)
Procedure, shortened: (§1)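 Random background probes are the reference for binding z-scores. These scores derive from regression-normalized fluorescence on custom Agilent 4×180K protein-binding microarrays incubated 1 h with ligand-free nuclear receptor dimers. Binding was detected with antibodies against each partner (one per run).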

[2] = tested on: LXRa:RXRa (NR concentration 270 nM, RXRa partner concentration 90 nM)
Procedure, shortened: as §1

[3] = tested on: LXRa homodimer (NR concentration 270 nM)
Procedure, shortened: as §1

[4] = tested on: LXRb:RXRa (NR concentration 270 nM, RXRa partner concentration 90 nM)
Procedure, shortened: as §1

[5] = tested on: LXRb homodimer (NR concentration 270 nM)
Procedure, shortened: as §1

[6] = tested on: PPARa:RXRa (NR concentration 270 nM, RXRa partner concentration 90 nM)
Procedure, shortened: as §1

[7] = tested on: PPARg:RXRa (NR concentration 180 nM, RXRa partner concentration 90 nM)
Procedure, shortened: as §1

[8] = tested on: PPARg:RXRa 270nM:90nM, anti-RXR (NR concentration 270 nM, RXRa partner concentration 90 nM)
Procedure, shortened: as §1

[9] = tested on: PPARg:RXRa 30nM:10nM, anti-RXR (NR concentration 30 nM, RXRa partner concentration 10 nM)
Procedure, shortened: as §1

[10] = tested on: PPARg:RXRa 90nM:30nM, anti-RXR (NR concentration 90 nM, RXRa partner concentration 30 nM)
Procedure, shortened: as §1

Row | Sequence | PBM binding z-score [1] | PBM binding z-score [2] | PBM binding z-score [3] | PBM binding z-score [4] | PBM binding z-score [5] | PBM binding z-score [6] | PBM binding z-score [7] | PBM binding z-score [8] | PBM binding z-score [9] | PBM binding z-score [10]
1 | TCGAGTAGGTTAGTCGGGGCATTGAGCCAACATA | -0.211 | -0.326 | -0.78 | 0.048 | -1.23 | 0.416 | -0.175 | 0.835 | 1 | 0.777
2 | ACAGACAGGTGAGTGAAGGTATCTCAGCTGGACG | -0.3 | -0.499 | -0.504 | -0.625 | -0.39 | 0.116 | 0.581 | -0.119 | 0.319 | -0.0281
3 | AGAACGAGGGCAATGCGTTGATAGCACGGGTGGC | 0.0853 | 0.264 | -0.517 | -0.19 | -0.678 | 1.3 | 1.36 | 0.671 | -0.109 | 0.215
4 | ACTATTAGTTGACTTAGGGCAACAGATACGACGC | 0.0788 | 0.0659 | 0.494 | 0.0147 | 0.162 | -0.0178 | 0.94 | 0.32 | 0.494 | 0.163
5 | TTATATAGGTAAAGGTGAAAGTCGAACGATATGA | 1.14 | 1.34 | 0.121 | 1.2 | 0.294 | 4.2 | 6.76 | 6.26 | 4.77 | 6.33
6 | AGTTAAAGTTCACTAGGTAACGTAAGATTCAGCT | 4.84 | 4.91 | 3.45 | 2.98 | 1.1 | 4.57 | 6.24 | 5.79 | 2.62 | 4.52
7 | TCTGCTAGGTCAGTTGTTCAGCTAACGAGCTGCC | 0.697 | 0.0799 | -0.424 | 0.213 | 0.398 | 1 | -0.335 | 1.24 | 1.28 | 1.21
8 | ACGGACAGGTGAGTGAAGGTAACTCAGCTGGACG | 0.715 | 0.141 | -0.591 | -0.294 | -0.864 | 0.253 | 0.452 | 0.12 | -0.363 | 0.0719
9 | ATATGTAGGTTATCGGGTCATGCAGTTTGCGCAT | 2.87 | 3.08 | 1.26 | 2.54 | 0.785 | 4.99 | 7.53 | 6.31 | 4.45 | 6.01
10 | TGAAAGAGGTTAAAGATCAGGGAACGTGGCGTCG | 3.91 | 3.07 | 0.208 | 2.03 | 0.261 | 4.59 | 4.87 | 5.44 | 3.46 | 5.15
11 | CAAACTAGGTCACCGGAAGGTCAAAGTCCGCATG | 6.27 | 6.15 | 5.16 | 5.46 | 1.59 | 6.16 | 9.5 | 7.87 | 5.79 | 7.49
12 | TCCGCTAGGTCAGTTGGTCAGCTAACGAGCTGCC | 1.2 | 0.833 | -0.36 | 0.472 | -0.0467 | 1.57 | 0.233 | 1.55 | 1.2 | 1.49
13 | TCTTGTAGATCAGCAGGTTAGGAAAGCTGGCCAA | -0.1 | 0.244 | -0.295 | -0.112 | -0.394 | 0.532 | -0.423 | 1.47 | 2.53 | 2.15
14 | CATACAGGGTCAGCTAGGCCAAAGTAGGGACGGC | 4.83 | 3.04 | 0.0314 | 2.39 | 0.557 | 4.4 | 3.32 | 3.26 | 0.781 | 1.85
15 | CGTCCAAGGTCAATGATAGGTCAGTGAAAGCATT | 6.83 | 6 | 2.8 | 4.83 | 0.895 | 5.41 | 3.87 | 4.8 | 1.74 | 3.35
16 | TCTATTAGTTGAAGGGCAACCGTCGAGTCCGTTT | 0.742 | 0.933 | 0.368 | 0.792 | 0.191 | 0.493 | -0.355 | 2.08 | 3.65 | 2.84
17 | CTCGAAAGGTCGGGCTCAGGTGAGTATACCAAAC | 3.1 | 2.11 | -0.238 | 1.9 | 0.116 | 3.25 | 0.671 | 1.88 | -0.168 | 0.853
18 | ATCGAAAGGTAGACGAGGTGAGTATACACCGTTT | 0.276 | -0.145 | -0.253 | -0.306 | -0.37 | 0.231 | 0.859 | 0.249 | 0.55 | 0.0652
19 | GGAACGCGGGCAAAGTTGATAGCATCTGTCGACG | -0.48 | -0.465 | -0.736 | -0.893 | -0.943 | 1.67 | 2.51 | 4.63 | 1.85 | 4.06
20 | ACTTACGGGTCAACGAGGCTATAGCACGCGTATA | 7.11 | 4.24 | 0.0789 | 3.85 | 0.747 | 5.82 | 5.21 | 4.87 | 1.81 | 3.64
21 | CCGATTGGGGCATAAGGTTACCATAAGCCAGCCC | 0.433 | 2.07 | -0.331 | 0.749 | -0.968 | 1.96 | 1.92 | 2.87 | 0.812 | 2.27
22 | TGTCAAAGTTCAAAGGTAACGTTAGTATCCACAC | 7.28 | 6.46 | 4.63 | 4.65 | 1.95 | 5.88 | 8.96 | 7.52 | 5.52 | 7.18
23 | TAGCCTAGGTCAGATCGGGCCTGTATACGCTATA | 1.56 | 0.715 | -0.411 | 0.501 | -0.0997 | 1.49 | 0.482 | 0.395 | -0.139 | 0.162
24 | CCAGACAGGTTAGAAGGTAACTCAGCCTCGATTA | 0.224 | 0.466 | 0.473 | 0.483 | 0.172 | 0.816 | 0.402 | 0.288 | -0.236 | 0.116
